Experimental data reported in PubChem BioAssay (NCI).
“And” between values parts separate entries of the source, which are not always exact repeats. Identical values can stand only once. Compounds without any hit were thinned out: in the full panel of roughly 79,000, 15% have a hit. A number with no mark means an inactive call. The source made the active and inactive calls. No stated cut-off is given here; in the data, active means growth inhibition above about 70%; inactive means the rest.

Key:
[1] = NCI Yeast Anticancer Drug Screen. Data for the rad50 strain (AID 155);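 further: 0% = growth of vehicle-only cultures of the same strain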; settings: S. cerevisiae rad50 strain growth inhibition, hits give high values; at 50.0 µM unless noted
Summary of the method: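 Relative growth inhibition (compound vs vehicle) was measured in yeast with a defined repair-gene alteration.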

[2] = NCI Yeast Anticancer Drug Screen. Data for the mec2-1 strain (AID 157); settings: S. cerevisiae mec2-1 strain, hits give high values; at 50.0 µM unless noted
Summary of the method: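 Vehicle-treated cultures served as reference for growth inhibition of compound-exposed mec2-1 yeast.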

[3] = NCI Yeast Anticancer Drug Screen. Data for the sgs1 mgt1 strain (AID 161);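 further: 0% = growth of cultures given vehicle only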; settings: S. cerevisiae sgs1 mgt1 strain, hits give high values; at 50.0 µM unless noted
Summary of the method: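 Mutant yeast exposed to compound; growth scored against vehicle-only wells.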

[4] = NCI Yeast Anticancer Drug Screen. Data for the cln2 rad14 strain (AID 165);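 further: 0% = growth equal to vehicle treated cultures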; settings: S. cerevisiae cln2 rad14 strain, hits give high values; at 50.0 µM unless noted
Summary of the method: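 Each compound was tested on cln2 rad14 yeast. Inhibition of growth was calculated against vehicle-exposed controls.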

[5] = NCI Yeast Anticancer Drug Screen. Data for the bub3 strain (AID 167); settings: S. cerevisiae bub3 mutant strain, hits give high values; at 50.0 µM unless noted
Summary of the method: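 Screening used yeast with an engineered genetic alteration affecting cell cycle control. Compound-exposed cultures were compared with vehicle cultures, and reduced growth was taken as inhibition.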

[6] = NCI Yeast Anticancer Drug Screen. Data for the mlh1 rad18 strain (AID 175); settings: S. cerevisiae mlh1 rad18 strain growth inhibition, hits give high values; at 50.0 µM unless noted
Summary of the method: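 Vehicle-treated cultures served as the reference for growth inhibition in a yeast strain carrying DNA damage repair alterations exposed to each compound.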

## O=C1CCCC2CCCC(=O)N12
[1]
  growth inhibition: -1.35%
[2]
  growth inhibition: -0.85%
[3]
  growth inhibition: -0.4%
[4]
  growth inhibition: 8.9%
[5]
  growth inhibition: 1%
[6]
  growth inhibition: -9.7%

## CCC(=O)Cc1nc2n(c1O)/C(=N/C(=O)Nc1ccc(Cl)cc1)N=N2
[1]
  growth inhibition: -2.05%
[2]
  growth inhibition: -7.5%
[3]
  growth inhibition: -2.9%
[4]
  growth inhibition: -35.8%
[5]
  growth inhibition: -15.2%
[6]
  growth inhibition: 11.6%

## Cc1ccc(O)c(-c2ccnn2-c2ccccc2)c1
[1]
  growth inhibition: 20.5%
[2]
  growth inhibition: 33.9%
[3]
  growth inhibition: 15.1%
[4]
  growth inhibition: -10.8%
[5]
  growth inhibition: 5.25%
[6]
  growth inhibition: 35.8%

## COc1ccc(NC(C)=O)cc1
[1]
  growth inhibition: 24.8%
[2]
  growth inhibition: 3.2%
[3]
  growth inhibition: 2.7%
[4]
  growth inhibition: 13.8%
[5]
  growth inhibition: 11.8%
[6]
  growth inhibition: -11.1%

## Cc1ccc(NC(=O)N(C)C)c(C)c1
[1]
  growth inhibition: -36.7%
[2]
  growth inhibition: -37%
[3]
  growth inhibition: -4.9%
[4]
  growth inhibition: 12%
[5]
  growth inhibition: 16.4%
[6]
  growth inhibition: -9.75%

## O=C(O)c1cc(Cl)c2ccccc2c1O
[1]
  growth inhibition: 46.8%
[2]
  growth inhibition: 45.8%
[3]
  growth inhibition: 46.8%
[4]
  growth inhibition: 31.6%
[5]
  growth inhibition: 42.1%
[6]
  growth inhibition: 33.1%

## C1COC2(OC1)OCCCO2
[1]
  growth inhibition: -14.8%
[2]
  growth inhibition: 1.35%
[3]
  growth inhibition: -7.85%
[4]
  growth inhibition: -71.5%
[5]
  growth inhibition: 8.75%
[6]
  growth inhibition: 3.05%

## O=C1C(O)=C(O)C(Br)=C/C1=C(/c1ccccc1S(=O)(=O)O)c1cc(Br)c(O)c(O)c1O
[1]
  growth inhibition: 9.65%
[2]
  growth inhibition: 6.9%
[3]
  growth inhibition: 15.5%
[4]
  growth inhibition: 1.8%
[5]
  growth inhibition: -0.2%
[6]
  growth inhibition: 18.4%

## NC(N)=NC(N)=Nc1cc(Cl)c(Cl)cc1Cl
[1]
  growth inhibition: 98.2% (active)
[2]
  growth inhibition: 99.5% (active)
[3]
  growth inhibition: 99.3% (active)
[4]
  growth inhibition: 98.8% (active)
[5]
  growth inhibition: 99.2% (active)
[6]
  growth inhibition: 99.3% (active)

## CC(C)C(=O)Nc1nc2nc[nH]c2c(=O)[nH]1
[1]
  growth inhibition: 11.6%
[2]
  growth inhibition: -23.6%
[3]
  growth inhibition: 24.9%
[4]
  growth inhibition: 12.8%
[5]
  growth inhibition: -7.95%
[6]
  growth inhibition: -22.9%

## NCC1COC(c2ccccc2)(c2ccccc2)O1 (stereo not given)
[1]
  growth inhibition: -2.25%
[2]
  growth inhibition: -12.4%
[3]
  growth inhibition: -12.9%
[4]
  growth inhibition: -32.5%
[5]
  growth inhibition: 17.8%
[6]
  growth inhibition: -7.65%

## c1cncc(C2c3[nH]c4ccccc4c3CCN2CCCN2CCCCC2)c1 (stereo not given)
[1]
  growth inhibition: -5.2%
[2]
  growth inhibition: -36.7%
[3]
  growth inhibition: 2.3%
[4]
  growth inhibition: 10.7%
[5]
  growth inhibition: -9.55%
[6]
  growth inhibition: -0.5%

## Cn1cnc([N+](=O)[O-])c1Sc1ncn[nH]1
[1]
  growth inhibition: -3.45% and 6%
[2]
  growth inhibition: 3.3% and -1.85%
[3]
  growth inhibition: 8.45% and 2.6%
[4]
  growth inhibition: 0.35% and 24.6%
[5]
  growth inhibition: 4% and 21.8%
[6]
  growth inhibition: -54.3% and 0.9%

## CN1c2ccccc2C(=O)N2C(=O)CCC21C (stereo not given)
[1]
  growth inhibition: -38.9%
[2]
  growth inhibition: -15.4%
[3]
  growth inhibition: -20.7%
[4]
  growth inhibition: -14.2%
[5]
  growth inhibition: -13.4%
[6]
  growth inhibition: -11.1%

## COc1ccc2nc3ccccc3c(NCCC[N+](C)(C)[O-])c2c1[N+](=O)[O-]
[1]
  growth inhibition: -6.4%
[2]
  growth inhibition: -16.4%
[3]
  growth inhibition: 3.45%
[4]
  growth inhibition: -34.1%
[5]
  growth inhibition: -13.1%
[6]
  growth inhibition: -7.55%

## Cc1cccc2c(N3CCN(c4ccccc4)CC3)c3c(nc12)CCCCC3
[1]
  growth inhibition: 11.4%
[2]
  growth inhibition: -22.7%
[3]
  growth inhibition: -12.3%
[4]
  growth inhibition: -3.05%
[5]
  growth inhibition: 3.2%
[6]
  growth inhibition: -2.7%

## ClCCCN(CCCCl)c1ccc(C=Nc2cccc(Cl)c2)c(Cl)c1
[1]
  growth inhibition: 91.1% (active)
[2]
  growth inhibition: 76.6% (active)
[3]
  growth inhibition: 95.5% (active)
[4]
  growth inhibition: 85.2% (active)
[5]
  growth inhibition: 81.5% (active)
[6]
  growth inhibition: 93.5% (active)

## O=S1(=O)CCC(c2ccccc2)C1 (stereo not given)
[1]
  growth inhibition: 2.3%
[2]
  growth inhibition: -10.7%
[3]
  growth inhibition: -13.8%
[4]
  growth inhibition: 0.45%
[5]
  growth inhibition: -12.3%
[6]
  growth inhibition: -7.15%

## CCCNC(=O)Cn1c(-c2ccccc2)cc2ccccc21
[1]
  growth inhibition: 13.4%
[2]
  growth inhibition: 5.5%
[3]
  growth inhibition: 16.7%
[4]
  growth inhibition: 18.4%
[5]
  growth inhibition: 27.9%
[6]
  growth inhibition: -52.8%

## Nc1ccccc1C1CCCCC1
[1]
  growth inhibition: 32.1%
[2]
  growth inhibition: -13.6%
[3]
  growth inhibition: 52%
[4]
  growth inhibition: -19.4%
[5]
  growth inhibition: 3.95%
[6]
  growth inhibition: 26.6%

## CCOC(=O)c1cc(C)ncc1N
[1]
  growth inhibition: 9.85%
[2]
  growth inhibition: 7.4%
[3]
  growth inhibition: -7.1%
[4]
  growth inhibition: 13.2%
[5]
  growth inhibition: -0.95%
[6]
  growth inhibition: 3.3%

## Cc1ccnc(NC(=O)CCc2ccccc2)c1
[1]
  growth inhibition: -11.8%
[2]
  growth inhibition: -16.8%
[3]
  growth inhibition: -10.3%
[4]
  growth inhibition: -31.7%
[5]
  growth inhibition: -13.2%
[6]
  growth inhibition: -5.85%

## Nc1cnccc1N1CCN(c2cccc3ccccc23)CC1
[1]
  growth inhibition: 99% (active)
[2]
  growth inhibition: 99.3% (active)
[3]
  growth inhibition: 99.2% (active)
[4]
  growth inhibition: 98.8% (active)
[5]
  growth inhibition: 98.4% (active)
[6]
  growth inhibition: 99% (active)

## CC(C)(C)C(C)(C)SSC(C)(C)C(C)(C)C
[1]
  growth inhibition: 6.05%
[2]
  growth inhibition: 12.4%
[3]
  growth inhibition: 18.8%
[4]
  growth inhibition: 7.4%
[5]
  growth inhibition: 15.7%
[6]
  growth inhibition: 25.5%

## ClCCOCCOc1ccc(C2CCCCC2)cc1
[1]
  growth inhibition: 12.9% and -1.65%
[2]
  growth inhibition: 11.9% and -0.75%
[3]
  growth inhibition: 56% and -3.65%
[4]
  growth inhibition: 24.1% and -10.8%
[5]
  growth inhibition: 28.2% and 31.4%
[6]
  growth inhibition: 13.8% and 9.05%

## Cc1ccc(/C=N/NC(N)=S)nn1
[1]
  growth inhibition: 3.45%
[2]
  growth inhibition: 2.25%
[3]
  growth inhibition: -8.15%
[4]
  growth inhibition: -67.4%
[5]
  growth inhibition: 2.45%
[6]
  growth inhibition: 5.4%

## C/C(CCC(CC(=O)O)C(C)C)=N\NC(N)=O (stereo not given)
[1]
  growth inhibition: -5.85%
[2]
  growth inhibition: 1.8%
[3]
  growth inhibition: -6.65%
[4]
  growth inhibition: -35.9%
[5]
  growth inhibition: -27.4%
[6]
  growth inhibition: 4.65%

## COCc1ccccc1-n1nccc1S(C)=O (stereo not given)
[1]
  growth inhibition: -10.9%
[2]
  growth inhibition: 25.4%
[3]
  growth inhibition: 1.8%
[4]
  growth inhibition: 4.1%
[5]
  growth inhibition: 3.25%
[6]
  growth inhibition: -2.6%

## O=C(NC12CC3CC(CC(C3)C1)C2)C(=O)c1c[nH]c2ccc([N+](=O)[O-])cc12
[1]
  growth inhibition: -17.4%
[2]
  growth inhibition: -25.1%
[3]
  growth inhibition: -50.6%
[4]
  growth inhibition: -9.85%
[5]
  growth inhibition: -15.1%
[6]
  growth inhibition: -31.9%

## C=C1C(=O)O[C@@H]2C[C@@H](C)[C@@H]3C=CC(=O)[C@@]3(C)[C@@H](OC(=O)CCCC(=O)O[C@H]3[C@@H]4C(=C)C(=O)O[C@@H]4C[C@@H](C)[C@@H]4C=CC(=O)[C@]43C)[C@H]12
[1]
  growth inhibition: 50.1%
[2]
  growth inhibition: 49%
[3]
  growth inhibition: 57.6%
[4]
  growth inhibition: 31.1%
[5]
  growth inhibition: 58%
[6]
  growth inhibition: 34.9%

## CC(C)N1C(=O)NC2C1NC(=O)N2C(C)C (stereo not given) (tested in a mixture with another compound)
[1]
  growth inhibition: -14.8%
[2]
  growth inhibition: -5.2%
[3]
  growth inhibition: -1.15%
[4]
  growth inhibition: 22.4%
[5]
  growth inhibition: -12.8%
[6]
  growth inhibition: -3.05%

## CCNc1cccc(C)c1
[1]
  growth inhibition: 28.9%
[2]
  growth inhibition: -10.7%
[3]
  growth inhibition: -16.2%
[4]
  growth inhibition: -33.8%
[5]
  growth inhibition: 12.8%
[6]
  growth inhibition: 23.1%

## Cc1nc2c(N)n[nH]c(=O)n2n1
[1]
  growth inhibition: -20.9%
[2]
  growth inhibition: -14.4%
[3]
  growth inhibition: -19.2%
[4]
  growth inhibition: -54%
[5]
  growth inhibition: 7.15%
[6]
  growth inhibition: -4.7%

## COC(=O)OCCOC(=O)OC
[1]
  growth inhibition: 3.15%
[2]
  growth inhibition: 1.5%
[3]
  growth inhibition: -8.45%
[4]
  growth inhibition: 18.1%
[5]
  growth inhibition: 15.3%
[6]
  growth inhibition: 9.5%

## NCCNc1ccccc1
[1]
  growth inhibition: -32.9%
[2]
  growth inhibition: -62%
[3]
  growth inhibition: -42.2%
[4]
  growth inhibition: 6.6%
[5]
  growth inhibition: -20.4%
[6]
  growth inhibition: -22.9%

## N=C(N)SCc1ccc(Oc2ccc(CSC(=N)N)cc2)cc1
[1]
  growth inhibition: 0.4%
[2]
  growth inhibition: 1.45%
[3]
  growth inhibition: -4.5%
[4]
  growth inhibition: 0.5%
[5]
  growth inhibition: -2.4%
[6]
  growth inhibition: 15.3%

## CC1(C)OCC(N)[C@@H](O)CO1 (stereo not given in full)
[1]
  growth inhibition: 5%
[2]
  growth inhibition: 12.9%
[3]
  growth inhibition: 13.3%
[4]
  growth inhibition: -26.2%
[5]
  growth inhibition: 3.5%
[6]
  growth inhibition: -0.65%

## CCCCCCCCCCCCOC(=O)NC1c2ccccc2Oc2ccccc21
[1]
  growth inhibition: 30.4%
[2]
  growth inhibition: 17.6%
[3]
  growth inhibition: 26.6%
[4]
  growth inhibition: 32.5%
[5]
  growth inhibition: 19.6%
[6]
  growth inhibition: 43.4%

## CC(=O)OC(C)COc1ccccc1 (stereo not given)
[1]
  growth inhibition: 23.1% and 5.6%
[2]
  growth inhibition: 1.55% and -10.3%
[3]
  growth inhibition: 2.05% and -4.55%
[4]
  growth inhibition: -31.2% and -6.8%
[5]
  growth inhibition: -17.1% and 8.8%
[6]
  growth inhibition: 15.6% and 15%

## Cc1ccc(Nc2cc(C(=O)O)c(Nc3ccc(C)cc3)cc2C(=O)O)cc1
[1]
  growth inhibition: 0.7%
[2]
  growth inhibition: -10.6%
[3]
  growth inhibition: 12.3%
[4]
  growth inhibition: 33.4%
[5]
  growth inhibition: 7.85%
[6]
  growth inhibition: 6.9%
